Eleven compounds from PubChem BioAssay (NCI) can be followed below.

Where “and” joins values, the source holds several entries; their conditions need not be identical. Equal entries are not always repeated. The panel holds about 83,000 compounds, 20% with a hit somewhere; the sample as a whole holds those more often.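 Plates (96-well) were seeded with cells, treated with compound at one concentration, and incubated for 48 hours before percent growth was determined.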 A number with no mark means an inactive call. Calls of active or inactive are those of the source. How the source made its calls: active means growth percent below 10; inactive means the rest.

What all share (test): NCI-60 one-dose screen, 48 h (100 = growth as untreated, 0 = no growth, -100 = all killed)
What all share (conditions): 10 µM unless noted

Assay [1] deals with SK-MEL-2 melanoma.
Assay [2] relates to EKVX NSCLC.
Assay [3] concerns SN12C renal.
Assay [4] concerns UO-31 renal.
In assay [5] the test system is TK-10 renal.
In assay [6] the test system is ACHN renal.
In assay [7] the test system is CAKI-1 renal.
For assay [8], the system named is A498 renal.
In assay [9] the test system is CCRF-CEM leukemia.
Assay [10] relates to MOLT-4 leukemia.

Consider `ON=C(C1CCCCC1)C1CCCCC1`, for which the growth in assay [1] was 107%; in assay [2], 97.8%; in assay [3] it was 99.9%; in assay [4], 89.3%; in assay [5], 90.2%; in assay [6] it was 101%. The growth in assay [7] was 87.4%; in assay [8], 94.7%; in assay [9], 99.8%; in assay [10] it was 114%.
Consider `CC(=O)c1cccc(OC(=O)c2ccccc2)c1`, for which the growth in assay [1] is 88.9%; in [2] it was 110%; in [3], 91.2%; in [4] it was 103%; in assay [5], 106%; in assay [6] it was 109%. The growth in assay [7] was 91.1%; in assay [8] it was 107%; in [9], 97.8%; in assay [10], 84.7%.
On to `CCC/C(=N/NC(N)=O)c1ccco1`, for which the growth in assay [1] is 94.8%; in assay [2], 89.7%; in assay [3], 93%; in assay [4] it was 90.6%; in [5] it was 88.3%; in assay [6], 94.9%. Also, the growth in assay [7] was 92.7%; in assay [8] it was 68.1%; in [9], 97.8%; in assay [10], 80.3%.
As to `COc1ccc(C(=O)C(O)c2ccc(OC)cc2)cc1` (stereo not given), the growth was 111% and 108% in assay [1]; 107% and 110% in [2]; 113% and 112% in assay [3]; 89.1% and 90.7% in assay [4]; 102% and 107% in assay [5]; 109% and 112% in assay [6]. Moreover, the growth in assay [7] was 104% and 100%; in assay [8], 97.4% and 104%; in [9] it was 108% and 105%; in assay [10], 107% and 100%.
As to `CCOCCC(=O)O`, the growth in [1] was 109%; in [2], 98.8%; in assay [3] it was 103%; in assay [4], 102%; in assay [5], 103%; in [6], 110%. In addition, the growth in [7] is 102%; in assay [8], 80.1%; in [9], 98.9%; in assay [10], 116%.
For `Cc1cc(-c2ccc(N=Nc3c(C)nn(-c4ccc(S(=O)(=O)O)cc4)c3O)c(C)c2)ccc1N=Nc1ccc(O)c(C(=O)O)c1`, the growth in assay [1] was 73%; in [2] it was 104%; in assay [3] it was 95.8%; in assay [4] it was 69.1%; in assay [5] it was 141%; in [6], 98%. Also, the growth in [7] is 100%; in [8] it was 120%; in [9], 99.4%; in [10], 102%.
With `O=P(O)(O)OC1C(OP(=O)(O)O)C(OP(=O)(O)O)C(OP(=O)(O)O)C(OP(=O)(O)O)C1OP(=O)(O)O.[Cu+2]` (stereo not given), the growth in assay [1] is 92.9%; in assay [2], 126%; in assay [3] it was 87.4%; in assay [4], 98.2%; in [5], 118%; in [6], 99.7%. For the same compound, the growth in assay [7] is 113%; in assay [8], 85.3%; in assay [9] it was 101%; in assay [10] it was 98.9%.
For `Cc1c(Cl)c(C)c(Cc2c(C)c(Cl)c(C)c(Cl)c2O)c(O)c1Cl`, the growth in [1] is 1.72% (active); in assay [2], 3.88% (active); in assay [3], 8.8% (active); in assay [4] it was 7.71% (active); in assay [5] it was 25.1%; in [6] it was 3.3% (active). Also, the growth was 4.14% (active) in [7], -21.6% (active) in assay [8], 26.5% in [9] and 16.5% in assay [10].
As for `CCCCCCCCCCCCCCCCC(=O)O`, the growth is 103% in assay [1]; 106% in assay [2]; 103% in assay [3]; 85.7% in assay [4]; 86.6% in assay [5]; 112% in [6]. The growth in assay [7] is 104%; in [8], 115%; in [9], 91.5%; in assay [10] it was 95%.
`O=[N+]([O-])c1ccc(N/N=C/C2CCCCCC2)c([N+](=O)[O-])c1`: the growth in [1] is 105%; in assay [2], 84.9%; in assay [3], 92%; in [4] it was 61.2%; in assay [5], 118%; in assay [6], 70.4%. Further, the growth was 74.2% in assay [7], 62.7% in assay [8], 51.6% in [9] and 77.3% in assay [10].
Regarding `CCOc1ccc(/C=C\C(=O)O)cc1`, the growth was 114% in assay [1]; 115% in assay [2]; 101% in assay [3]; 98.7% in assay [4]; 109% in assay [5]; 109% in [6]. Further, the growth in assay [7] is 113%; in [8] it was 101%; in assay [9], 96%; in [10], 92%.
